# Source: PubChem BioAssay (NCI)
# About 83,000 compounds went through this panel and 20% of them were active in at least one assay; those are over-represented in the sample as a whole.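 The endpoint reported here, percent growth, reads 100 for growth as untreated, 0 for no net growth and -100 for all cells dead.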 Values without a mark were called inactive. Active and inactive are the calls of the source. Rule for the calls: active = growth percent below 10; inactive = the rest.
# Key:
# Assay in all cases: NCI-60 one-dose screen, 48 h (100 = growth as untreated, 0 = no growth, -100 = all killed)
# Conditions in all cases: 10 µM unless noted
# [1] = system: SR leukemia
# [2] = system: OVCAR-8 ovarian
# [3] = system: OVCAR-5 ovarian
# [4] = system: SK-OV-3 ovarian
# [5] = system: IGROV1 ovarian
# [6] = system: OVCAR-3 ovarian
# [7] = system: HS 578T breast
# [8] = system: NCI/ADR-RES ovarian
# [9] = system: RPMI-8226 leukemia
# [10] = system: OVCAR-4 ovarian
SMILES,growth [1],growth [2],growth [3],growth [4],growth [5],growth [6],growth [7],growth [8],growth [9],growth [10]
CCOC(=O)[C@H](CSSc1ncnc2cc[nH]c12)NC(=O)[C@@H](C)c1ccc2cc(OC)ccc2c1,18.9%,20.7%,27.3%,8.34% (active),41.3%,25.4%,59%,18.6%,,
CN(C)C1CCC(NC2=CC(=O)C=CC2=O)CC1 (stereo not drawn),,113%,118%,119%,105%,116%,108%,111%,111%,111%
COC(=O)c1ccc2nc(-c3cc4ccccc4n3C)n(CCCCOc3cc4c(cc3OC)C(=O)N3CCC[C@H]3C=N4)c2c1,,16.5%,-1.18% (active),30.1%,-68.2% (active),-40.2% (active),-62.5% (active),29.5%,-32.9% (active),-24% (active)
COC1=CC(c2ccc[nH]2)=N/C1=C\c1[nH]c(C)c(CCCn2cc(CCCCCCCCC[C@@H]3Cc4cc(O)ccc4C4CC[C@]5(C)[C@@H](O)CC[C@H]5C43)nn2)c1C (stereo partly drawn),66.7%,70.4%,32%,84%,78.1%,63.2%,,69.5%,,
Nc1c(C(=O)Nc2cccc(C(F)(F)F)c2)sc2nc3c(cc12)CCCCCC3,21.1%,-37.4% (active),12.8%,2.08% (active),14.6%,0.0711% (active),29.5%,12%,,
CC[C@H](C)[C@H]1NC(=O)[C@@H](N[C@](C)(O)[C@@H](N)CC(C)C)[C@@H](C)OC(=O)[C@H](Cc2ccc(OC)cc2)N(C)C(=O)[C@@H]2CCCN2C(=O)[C@H](CC(C)C)NC(=O)[C@@H](C)C(=O)[C@H](C(C)C)OC(=O)C[C@@H]1O,,-13.6% (active),-14.9% (active),-13% (active),-13.4% (active),-20.8% (active),-4.99% (active),37.4%,-33% (active),-6.08% (active)
NC(N)=NC(N)=Nc1ccccc1-c1ccccc1,,113%,110%,123%,110%,117%,109%,117%,112%,110%
Cc1nc2sccn2c1-c1csc(Nc2ccccc2Cl)n1,,53%,54.9%,75.9%,60.5%,47.7%,76.7%,21.6%,38.9%,47.3%
CCCCNC(=O)NS(=O)(=O)c1ccc(N2N=C(c3ccc(C)cc3C)CC2c2ccc(OC)cc2)cc1 (stereo not drawn),,62.9%,89.6%,101%,98.9%,75.2%,87.3%,45%,40.3%,68.4%
c1cncc(CNc2ccccc2-c2nnc(Nc3ccc4c(c3)OCCO4)o2)c1,14.1%,,43.9%,-4.48% (active),40.9%,-50.3% (active),77.9%,6.09% (active),,44%
CCc1c(C(=O)Nc2ccc3ccccc3c2)[nH]c(C)c1C(C)=O,,104%,101%,99.7%,108%,103%,98.5%,94.8%,75.8%,76.7%
CC(C)[C@H](CO)Nc1nc(Nc2ccc(C(=O)NCCNS(=O)(=O)c3cccc4c(N(C)C)cccc34)c(Cl)c2)c2ncn(C(C)C)c2n1,-10.7% (active),,49.4%,72.8%,-13.7% (active),20.2%,,94.5%,,41.8%
Cc1cc(-c2ccccc2)c(C)n1Cc1ccc(Cl)cc1,,47.2%,64.5%,62.2%,50.4%,27.3%,50.6%,14%,44.1%,61.6%
CCC(c1cccc(Br)c1)C(C(=O)O)c1ccc(OC)cc1 (stereo not drawn),,107%,109%,107%,99.3%,110%,91.4%,103%,101%,114%
CCO/C=N/NC(=O)c1ccncc1,,108%,103%,109%,108%,106%,105%,111%,108%,109%
